# Measurements as given in PubChem BioAssay (EPA / NIEHS).
# Results filed as inconclusive are left out. Activity calls are given as the source filed them. Rule for the calls, unless noted: active = hit-call score of the fitted dose curve at least 0.9, where 1 is the maximum; inconclusive = response in the unintended direction; inactive = score below 0.9.
# How the values were obtained:
# [1] = read-out: ABC Transporter (ABCB1), ABCB1 (gene 5243); assay: CLD_ABCB1_6hr: CellzDirect (CLD) Gene Expression Assay for ABC Transporter (ABCB1) at 6 hours (AID 2283659);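 note: hits raise ABCB1 transcript above the DMSO vehicle baseline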
# Summary of the method: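 ABCB1 transcript measured by quantitative nuclease protection assay, chemiluminescent read-out, 6 h after dosing human hepatocyte cultures (0.2% DMSO vehicle, daily redosing). Activity fitted as increase over DMSO baseline; cytotoxicity flagged by phase-contrast morphology.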
# [2] = read-out: xenobiotic metabolism (CYP1A1), CYP1A1 (gene 1543); assay: CLD_CYP1A1_6hr: CellzDirect (CLD) Gene Expression Assay for xenobiotic metabolism (CYP1A1) at 6 hours (AID 2283661);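 for AC50: potency for transcript induction above DMSO vehicle baseline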
# Summary of the method: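 Read-out 6 h post-dose: qNPA chemiluminescent quantitation of transcript induction against 0.2% DMSO. Cells were cultured primary human hepatocytes from two separate donor preparations; phase-contrast morphology annotated apparent cytotoxicity.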
# [3] = tested on: Thyroperoxidase (TPO), gene 54314; assay: CCTE_Simmons_AUR_rTPO: CCTE's Amplex UltraRed Assay for Thyroperoxidase (TPO) Inhibition, Simmons Lab (AID 2283662);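 note: potency for loss of signal meaning inhibition of peroxidase activity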
# Summary of the method: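 Endpoint is decreased Amplex UltraRed fluorescence after a 30-min, 37C reaction of rat thyroid microsomes with 300 uM H2O2. Eight test concentrations (5 nM–87.5 uM final) in 0.5% DMSO, three biological replicates each.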
# [4] = read-out: xenobiotic metabolism (CYP1A2), CYP1A2 (gene 1544); assay: CLD_CYP1A2_6hr: CellzDirect (CLD) Gene Expression Assay for xenobiotic metabolism (CYP1A2) at 6 hours (AID 2283663);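 for AC50: potency is for induction meaning a rise in mRNA above DMSO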
# Summary of the method: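 mRNA levels quantified by quantitative nuclease protection assay with chemiluminescence, 6 h after dosing human primary hepatocyte cultures (two donors) across several concentrations, vehicle 0.2% DMSO. Induction fitted upward versus DMSO; phase-contrast cytotoxicity annotated.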
# [5] = read-out: xenobiotic metabolism (CYP2C9), CYP2C9 (gene 1559); assay: CLD_CYP2C9_6hr: CellzDirect (CLD) Gene Expression Assay for xenobiotic metabolism (CYP2C9) at 6 hours (AID 2283664)
# Summary of the method: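 Readout is qNPA chemiluminescence of CYP2C9 mRNA, taken 6 h after dosing of cultured human liver primary cells at several concentrations. Activity is the increase over 0.2% DMSO baseline. Morphology-based cytotoxicity flagged yes/no.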
# [6] = CCTE_Simmons_CellTiterGLO_HEK293T: Viability Assessment in CCTE's Assays for Thyroperoxidase (TPO) Inhibition, Simmons Lab (AID 2283665);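 for AC50: cells exposed to compound for 24 h before readout; actives reduce ATP signal below DMSO vehicle meaning cytotoxicity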
# Summary of the method: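 Cells were seeded overnight, then exposed to an eight-point series up to 87.5 uM final for 24 hours. CellTiter-Glo reagent was added and luminescence read after 20 min, giving ATP-based viability versus DMSO.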
# [7] = Tanguay_ZF_120hpf_TR_legacy: (Legacy) Oregon State University Tanguay Lab 120 Hour Post-fertilization zebrafish Assay for Touch Response (AID 2283667)
# Summary of the method: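 Readout is presence or absence of touch response in 120 hpf zebrafish larvae, assessed by brightfield observation after continuous static exposure at 28C. Final vehicle was 0.64% (vol/vol) DMSO.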
# [8] = read-out: sulfotransferase (SULT2A), SULT2A1 (gene 6822); assay: CLD_SULT2A_6hr: CellzDirect (CLD) Gene Expression Assay for sulfotransferase (SULT2A) at 6 hours (AID 2283669);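 note: hits raise transcript level above the DMSO vehicle baseline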
# Summary of the method: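 Measured 6 h after dosing, SULT2A1 mRNA in human hepatocyte lysates was quantified by S1 nuclease protection with chemiluminescent detection. Increases fitted against 0.2% DMSO vehicle baseline; phase-contrast cytotoxicity recorded yes/no.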
# [9] = read-out: matrix metalloproteinase-1 (MMP1), MMP1 (gene 4312); assay: LTEA_HepaRG_MMP1: Life Technologies and Expression Analysis (LTEA) Assay for matrix metalloproteinase-1 (MMP1) using HepaRG (AID 2283658; active = hit-call score of the fitted dose curve at least 0.9, where 1 is the maximum; inactive = score below 0.9); conditions: mRNA level, 48 h; actives raise or lower the signal
# Summary of the method: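 In this screen, human liver HepaRG cultures receive each chemical in duplicate for 48 h (top 100 uM, 0.5% DMSO). MMP1 expression is then quantified by TaqMan qRT-PCR with ACTB/GAPDH/POLR2A normalization.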
# [10] = read-out: alkyl and aryl transferase (GSTA2), GSTA2 (gene 2939); assay: CLD_GSTA2_6hr: CellzDirect (CLD) Gene Expression Assay for alkyl and aryl transferase (GSTA2) at 6 hours (AID 2283666)
# Summary of the method: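 GSTA2 transcript induction at 6 h, quantified by nuclease protection (qNPA) with chemiluminescent detection, in human liver primary hepatocytes exposed to several compound concentrations with 0.2% DMSO as baseline; phase-contrast morphology annotated apparent cytotoxicity.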
smiles,measurement,setting,value
CS(=O)(=O)c1ccc(C(=O)C2C(=O)CCCC2=O)c([N+](=O)[O-])c1,outcome,[1],inactive
same,outcome,[2],inactive
same,AC50,[3],30.6 µM (active)
same,outcome,[4],inactive
same,outcome,[5],inactive
same,outcome,[6],inactive
same,outcome,[7],inactive
same,outcome,[8],inactive
Cc1ccc(N=CN(C)C=Nc2ccc(C)cc2C)c(C)c1,outcome,[1],inactive
same,outcome,[4],inactive
same,outcome,[5],inactive
same,outcome,[7],inactive
same,outcome,[8],inactive
COC(=O)NS(=O)(=O)c1ccc(N)cc1,outcome,[1],inactive
same,AC50,[3],20.2 µM (active)
same,outcome,[5],inactive
same,outcome,[7],inactive
same,outcome,[8],inactive
Nc1c(Cl)c(Cl)nc(C(=O)O)c1Cl,outcome,[9],inactive
same,outcome,[1],inactive
same,AC50,[2],20 µM (active)
same,AC50,[4],33 µM (active)
same,outcome,[5],inactive
same,outcome,[7],inactive
N#CN=C1SCCN1Cc1ccc(Cl)nc1,outcome,[1],inactive
same,outcome,[2],inactive
same,outcome,[7],inactive
same,outcome,[8],inactive
CC1(C)C(C(=O)OC(C#N)c2cccc(Oc3ccccc3)c2)C1(C)C (stereo not given),outcome,[1],inactive
same,outcome,[2],inactive
same,outcome,[4],inactive
same,outcome,[5],inactive
same,outcome,[7],inactive
same,outcome,[8],inactive
COC(=O)N(C(=O)N1CO[C@@]2(C(=O)OC)Cc3cc(Cl)ccc3C2=N1)c1ccc(OC(F)(F)F)cc1,outcome,[1],inactive
same,AC50,[2],2.46 µM (active)
same,AC50,[4],0.449 µM (active)
same,outcome,[7],inactive
same,outcome,[8],inactive
Cc1nc(N(C)C)nc(OC(=O)N(C)C)c1C,outcome,[1],inactive
same,AC50,[2],4.32 µM (active)
same,AC50,[4],3.8 µM (active)
same,outcome,[5],inactive
same,outcome,[7],inactive
same,outcome,[8],inactive
CC(C)C1(C)N=C(c2ncccc2C(=O)O)NC1=O (stereo not given),outcome,[1],inactive
same,AC50,[4],1.89 µM (active)
same,outcome,[7],inactive
O=C1C2CC=CCC2C(=O)N1SC(Cl)(Cl)Cl (stereo not given),outcome,[1],inactive
same,outcome,[5],inactive
same,outcome,[7],inactive
Nc1cnn(-c2ccccc2)c(=O)c1Cl,AC50,[2],5.67 µM (active)
same,AC50,[4],9.27 µM (active)
same,outcome,[7],inactive
same,outcome,[8],inactive
CC1(C)C(C=C(Cl)Cl)C1C(=O)OC(C#N)c1cccc(Oc2ccccc2)c1 (stereo not given),outcome,[1],inactive
same,AC50,[4],2.15 µM (active)
same,outcome,[7],inactive
same,outcome,[8],inactive
COCc1cnc(C2=NC(C)(C(C)C)C(=O)N2)c(C(=O)O)c1 (stereo not given),outcome,[1],inactive
same,outcome,[10],inactive
same,outcome,[7],inactive
same,outcome,[8],inactive
Clc1nc(Cl)nc(Nc2ccccc2Cl)n1,outcome,[2],inactive
same,AC50,[3],6.29 µM (active)
same,outcome,[4],inactive
same,AC50,[6],83.1 µM (active)
same,outcome,[7],inactive
CCN(CC)C(=O)C(C)Oc1cccc2ccccc12 (stereo not given),AC50,[3],26.3 µM (active)
same,AC50,[4],4.15 µM (active)
same,AC50,[6],87.8 µM (active)
same,outcome,[7],inactive
same,outcome,[8],inactive
CCCC(=NOCC)C1=C(O)CC(CC(C)SCC)CC1=O (stereo not given),outcome,[1],inactive
same,outcome,[7],inactive
same,outcome,[8],inactive
O=c1n(Cl)c(=O)n(Cl)c(=O)n1Cl,AC50,[3],22.5 µM (active)
same,AC50,[4],20 µM (active)
same,outcome,[6],inactive
same,outcome,[7],inactive
same,outcome,[8],inactive
CO/N=C(/C1=NOCCO1)c1ccccc1Oc1ncnc(Oc2ccccc2Cl)c1F,outcome,[1],inactive
same,outcome,[5],inactive
same,outcome,[7],inactive
same,outcome,[8],inactive
N#Cc1c(Cl)cccc1Cl,outcome,[1],inactive
same,outcome,[5],inactive
same,outcome,[7],inactive
same,outcome,[8],inactive
CCCCC(O)(Cn1cncn1)c1ccc(Cl)cc1Cl (stereo not given),outcome,[1],inactive
same,outcome,[4],inactive
same,outcome,[7],inactive
CCOc1cc(C(C)(C)C)ccc1C1COC(c2c(F)cccc2F)=N1 (stereo not given),outcome,[1],inactive
same,outcome,[4],inactive
same,outcome,[7],inactive
same,outcome,[8],inactive
CS(=O)(=O)c1cc(C(F)(F)F)ccc1C(=O)c1cnoc1C1CC1,outcome,[2],inactive
same,outcome,[4],inactive
same,outcome,[5],inactive
same,outcome,[7],inactive
same,outcome,[8],inactive
CNC(=O)N(C)c1nnc(C(C)(C)C)s1,outcome,[1],inactive
same,outcome,[4],inactive
same,outcome,[7],inactive
Cc1c(COC(=O)[C@@H]2[C@H](/C=C(\Cl)C(F)(F)F)C2(C)C)cccc1-c1ccccc1,outcome,[1],inactive
same,outcome,[7],inactive
CCOC(=O)C(C)OC(=O)c1cc(Oc2ccc(C(F)(F)F)cc2Cl)ccc1[N+](=O)[O-] (stereo not given),outcome,[1],inactive
same,AC50,[4],4.81 µM (active)
same,outcome,[7],inactive
COC(=O)NC(=S)Nc1ccccc1NC(=S)NC(=O)OC,AC50,[3],22.2 µM (active)
same,outcome,[4],inactive
same,outcome,[6],inactive
same,outcome,[7],inactive
same,outcome,[8],inactive
CCN(CC)c1nc(C)cc(OP(=S)(OC)OC)n1,AC50,[3],19.1 µM (active)
same,AC50,[4],5.69 µM (active)
same,AC50,[6],53.8 µM (active)
same,outcome,[7],inactive
same,outcome,[8],inactive
CCSC(=O)N1CCCCCC1,outcome,[1],inactive
same,outcome,[8],inactive
Cc1cc(C)nc(Nc2ccccc2)n1,AC50,[2],3.97 µM (active)
same,AC50,[4],3.97 µM (active)
same,outcome,[7],inactive
same,outcome,[8],inactive
COc1cc(OC)nc(NC(=O)NS(=O)(=O)c2ncccc2OCC(F)(F)F)n1,outcome,[4],inactive
same,outcome,[5],inactive
same,outcome,[7],inactive
same,outcome,[8],inactive
CC(C)(C)C(=O)C(Oc1ccc(Cl)cc1)n1cncn1 (stereo not given),outcome,[1],inactive
same,AC50,[4],12.4 µM (active)
same,outcome,[7],inactive
same,outcome,[8],inactive
C=C(C)CN(CC)c1c([N+](=O)[O-])cc(C(F)(F)F)cc1[N+](=O)[O-],outcome,[1],inactive
same,outcome,[4],inactive
same,outcome,[7],inactive
same,outcome,[8],inactive
CN/C(=N\[N+](=O)[O-])NCc1cnc(Cl)s1,outcome,[7],inactive
COc1cc(Cl)c(OC)cc1Cl,outcome,[1],inactive
same,outcome,[5],inactive
same,outcome,[7],inactive
same,outcome,[8],inactive
CC(C)NC(=O)N1CC(=O)N(c2cc(Cl)cc(Cl)c2)C1=O,outcome,[1],inactive
same,AC50,[4],20 µM (active)
same,outcome,[7],inactive
same,outcome,[8],inactive
CCCCOCN(C(=O)CCl)c1c(CC)cccc1CC,AC50,[2],5.21 µM (active)
same,outcome,[4],inactive
same,outcome,[7],inactive
same,AC50,[8],4.32 µM (active)
Cn1c(-c2ccccc2)cc(-c2ccccc2)[n+]1C,outcome,[1],inactive
same,outcome,[4],inactive
same,outcome,[7],inactive
same,outcome,[8],inactive
N#Cc1c[nH]cc1-c1cccc2c1OC(F)(F)O2,AC50,[4],0.554 µM (active)
same,outcome,[5],inactive
same,outcome,[7],inactive
same,outcome,[8],inactive
O=C(Nc1ccccc1-c1ccc(Cl)cc1)c1cccnc1Cl,outcome,[1],inactive
same,AC50,[4],2.34 µM (active)
same,outcome,[7],inactive
same,outcome,[8],inactive
Clc1cccc(C(Cl)(Cl)Cl)n1,outcome,[1],inactive
same,outcome,[4],inactive
same,outcome,[8],inactive
